From PubChem
Hits are enriched below; roughly 17% of the tested compounds scored in any of these assays.
DT40 TDP1 no CPT: qHTS for Inhibitors of human tyrosyl-DNA phosphodiesterase 1 (TDP1): qHTS in cells in absence of CPT; Potency, µM (doses to about 46.2 µM), without a hit: top-dose activity change, negative = growth inhibition, most hits filed as inhibitors; actives 15% (n = 420,000); DT40 Tdp1-/- hTDP1 cells, no CPT, ATP luminescence, 48 h; note: % is set by controls: 0 for no effect and ±100 for the full control effect; nearly all actives have a fitted effect of over 55% in size
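Seeded 400 DT40-hTDP1 cells/well (vehicle DMSO, no 20 nM CPT); pinned compounds; ≥48 hr at 37 °C; CellTiter-Glo luminescence as viability measure.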
HT1080-NT tox: qHTS for induction of synthetic lethality in tumor cells producing 2HG: qHTS for the HT-1080-NT fibrosarcoma cell line; HT-1080-NT fibrosarcoma viability, CellTiter-Glo ATP luminescence, 48 h; Potency, µM (top dose mostly 46.1 µM), without a hit: at the top dose activity, negative = less viability, usual class: cytotoxic; actives 1.6% (n = 360,000);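 note: NT is the 2HG producing partner of a matched IDH1 knockdown line; 0% = DMSO-treated cells and -100% = media-only wells without cells; nearly all actives have a fitted effect of over 55% in size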
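A 48-hour cytotoxicity screen used HT-1080-NT cells plated 2 hours before compound delivery. ATP-based CellTiter-Glo luminescence measured viability, normalized to DMSO and no-cell controls.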
HT1080 IDH1KD tx: qHTS for induction of synthetic lethality in tumor cells producing 2HG: qHTS for the HT-1080-IDH1KD cell line; Potency, µM (series often up to 46.1 µM), inactives show at the highest dose activity, negative = toxicity, actives largely listed as cytotoxic; HT-1080 IDH1 knockdown viability, ATP luminescence, 48 h; actives 2% (n = 360,000); AID 686971, 2013;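 note: 0% = DMSO wells and -100% = cell-free medium wells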
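CellTiter-Glo luminescence after 48 h compound exposure at 37 degrees C of IDH1-knockdown HT-1080 cells in 5% FBS RPMI. %Activity scaled between DMSO wells and cell-free media wells, with curves fitted and assigned curve classes.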
DT40 TDP1 CPT: qHTS for Inhibitors of human tyrosyl-DNA phosphodiesterase 1 (TDP1): qHTS in cells in presence of CPT; chicken DT40 Tdp1-/-;hTDP1 cells + 20 nM CPT, ATP luminescence, 48 h; Potency, µM (highest dose often 46.2 µM), inactives show at the highest dose activity change, negative = growth inhibition, usual class: inhibitors; actives 12% (n = 420,000); note: % is set by controls: 0 for no effect and ±100 for the full control effect; nearly all actives have a fitted effect of over 55% in size
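Chicken DT40 Tdp1-/- cells complemented with human TDP1, 400 cells/well, exposed to compounds plus 20 nM camptothecin for at least 48 h at 37 C; viability read as ATP content by CellTiter-Glo luminescence.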
TGFb SMAD3 inh: qHTS for Inhibitors of TGF-b; HepG2 CAGA-GFP TGF-b/SMAD3 reporter, GFP fluorescence, 18 h; TGF-beta stimulated, 500 pg/mL final; Potency, µM (top dose mostly 46.1 µM), for inactives: at the top dose activity, negative = inhibition, hits mostly inhibitors; actives 1.2% (n = 410,000); note: % is set by controls: 0 for no effect and ±100 for the full control effect; nearly all actives have a fitted effect of over 65% in size
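Per well, imaged GFP fluorescence of HEPG2 CAGA-GFP cells gives the signal; cells get compound, then TGF-beta (500 pg/mL final), 18 h at 37 degrees C; %Activity versus -TGF-beta and +DMSO controls.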
HepG2 viability: qHTS for Inhibitors of TGF-b: Cytotox Counterscreen; HepG2 CAGA-GFP viability, ATP luminescence, 18 h; Potency, µM (doses to about 46.1 µM), without a hit: top-dose activity change, negative = cytotoxicity, most hits filed as cytotoxic; actives 0.76% (n = 410,000)
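CellTiter-Glo luminescence gave cytotoxicity after 18 hours at 37 degrees C. The cells were HepG2 CAGA-GFP in 1% FBS DMEM, stimulated with 500 pg/mL TGF-beta after compound addition. %Activity was normalised to no-cell wells (complete cell-killing) and DMSO (no toxicity), and curves were fitted and classified.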
Numbers without * were called inactive; ? = inconclusive; · = not tested or not shown; [ ] = another dose, or the depositor's remark. Calls come from the whole dose curve; as a rule, active = well fitted curve in the direction sought with a large enough effect; inconclusive = small, poorly fitted or top-dose-only effect, or another doubt; inactive = no such curve, though single readings can be large; an effect the other way counts as inactive or inconclusive. Potency is the fitted concentration of half-maximal effect.

SMILES | DT40 TDP1 no CPT | HT1080-NT tox | HT1080 IDH1KD tx | DT40 TDP1 CPT | TGFb SMAD3 inh | HepG2 viability
COC(=O)c1ccc(CN(c2ccc(C(=O)O)c(O)c2)S(=O)(=O)c2ccc(Cl)c([N+](=O)[O-])c2)cc1 | 16.4µM* | -9.2% | -15.5% | 16.4µM* | ? | -16.7%
O=C1CCCCC1Nc1ccc2ccccc2c1 (stereo not drawn) | -11.7% | 0.0% | -14.6% | -4.0% | -4.4% | -2.6%
CC1CN(C(NC(=O)c2ccccc2)C(Cl)(Cl)Cl)CC(C)O1 (stereo not drawn) | 3.3% | 0.5% | -1.3% | 1.3% | -19.6% | 7.1%
CN(C)CCNc1nc2sc3c(c2c(=O)n1Cc1ccccc1)CCCCC3 | ? | -3.8% | -16.8% | ? | 3.2% | -17.7%
COc1ccc(/C=N/NC(=O)c2cccc(COCC(F)(F)C(F)F)c2)cc1 | -17.9% | -11.3% | ? | -26.1% | 0.0% | -4.9%
Cc1ccc(N(CC(O)Cn2c3ccccc3c3ccccc32)S(=O)(=O)c2ccc(F)cc2)cc1 (stereo not drawn) | 20.6µM* | · | · | ? | 8.91µM* | 14.1µM*
Cc1ccc(CN2CCCC2(C)C(=O)NC(C)C)cc1 (stereo not drawn) | ? | 10.7% | 20.7% | ? | 24.6% | -1.2%
CCCCn1c(-c2ccc(F)c(F)c2)nc2cc3[nH]c(=O)c(C(C)C)nc3cc21 | 20.6µM* | ? | -20.8% | 20.6µM* | ? | -22.2%
Cc1noc(C)c1-c1cncnc1N1CCN(C)CC1 | 6.2% | · | · | 9.7% | · | ·
Cc1cc(N(C)Cc2ccccc2)nc2cc(O)ccc12 | ? | ? | ? | 7.4% | -2.7% | 1.8%
Cc1ccc(C)c(NC(=O)CC2Sc3ccccc3NC2=O)c1 (stereo not drawn) | -22.2% | -0.2% | 0.6% | -23.4% | -11.9% | -25.6%
CCOc1cc(N2CCOCC2)c(OCC)cc1NC(=O)C(C)Oc1ccccc1 (stereo not drawn) | 13µM* | -15.1% | -22.1% | ? | 7.0% | -7.8%
CCOc1ccc(NC(=S)N2CCN(C/C=C/c3ccccc3)CC2)cc1 | 18.4µM* | -23.9% | -10.4% | ? | 1.1% | -0.7%
NC(=S)NNc1ccnc2cc(Cl)ccc12 | ? | 5.3% | 22.2% | 5.7% | -2.7% | 2.0%
Cc1sc2ncnc(Sc3ccccc3C(=O)O)c2c1C | 11.7% | -1.8% | -3.2% | 9.3% | 9.1% | 7.5%
CN1CCN(c2ncc3nc(-c4cccs4)c(=O)n(C[C@H]4CCCO4)c3n2)CC1 | 5.17µM* | · | · | 11.6µM* | · | ·
FC(F)(F)c1nnc2c(Sc3ccc(Cl)cc3)nc3ccccc3n12 | 1.84µM* | ? | 7.8% | 2.59µM* | ? | -53.7%
CN(C)CCCN(C(=O)c1ccc2c(c1)CCCC2)c1nc2ccc(F)cc2s1 | 16.4µM* | -20.6% | -28.7% | 20.6µM* | ? | -117.5%
CC(=O)NC(CC(=O)N(C)Cc1cccc(Cl)c1Cl)c1ccccc1 (stereo not drawn) | ? | 17.3% | -15.3% | ? | 0.0% | -30.6%
COC(=O)CNc1nc(Cl)nc(NC2CCCCC2)n1 | 6.4% | -9.8% | -13.7% | 3.2% | -9.2% | -33.0%
CCOC(=O)C1(CC)Oc2ccccc2C(c2ccc(OC)cc2)=C1C(=O)OC (stereo not drawn) | 18.4µM* | 5.0% | -0.2% | ? | ? | -86.9%
